From PubChem BioAssay (Tox21)
Results filed as inconclusive are left out. Where a call stands in place of a potency, no number is given. Calls of active or inactive are those of the source. Calls come from the whole dose curve; as a rule, active = well fitted cell-killing curve with a large enough effect in the repeat runs; inconclusive = weak or mixed curves, or effect the other way; inactive = flat fitted curve, though single readings scatter.

Legend:
[1] = cAMP Responsive Elements (CRE) small molecule antagonists, cell-based qHTS assay: qHTS cell viability counter screen (AID 2060913); settings: CRE-bla HEK293T viability, CellTiter-Glo luminescence, 5 h; series mostly up to 92.4 µM; note: nearly all actives have a fitted effect of over 40% in size
Method in brief: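 Cytotoxicity counter screen multiplexed with the CRE-bla antagonist read: HEK293T cells in DMEM with dialyzed FBS and 25 mM HEPES were treated 3 hrs under 0.25 uM final NKH477, then viability measured by CellTiter-Glo luminescence.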

[2] = cAMP Responsive Elements (CRE) small molecule agonists, cell-based qHTS assay: qHTS cell viability counter screen (AID 2060914); settings: CRE-bla HEK293T viability, CellTiter-Glo luminescence, 5 h; series mostly up to 92.4 µM;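 note: viability read after 3 h of compound exposure; nearly all actives have a fitted effect of over 50% in size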
Method in brief: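 Cytotoxicity counter screen multiplexed with the CRE-bla reporter assay in HEK 293T cells: 3 h compound exposure at 37 °C, followed by CellTiter-Glo luminescence measured in the same wells.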

| SMILES | Potency [1] | Potency [2] |
| --- | --- | --- |
| Cc1oc(C)c(C(=O)Nc2ccccc2)c1C | inactive | inactive |
| C=CC(=O)O[C@H]1C[C@@H]2CC[C@@]1(C)C2(C)C | inactive | inactive |
| OC(CCN1CCCCC1)(c1ccccc1)c1ccccc1 | inactive | inactive |
| O=C(O)COCCN1CCN(C(c2ccccc2)c2ccc(Cl)cc2)CC1 (stereo not given) | inactive | inactive |
| CCN(Cc1ccncc1)C(=O)C(CO)c1ccccc1 (stereo not given) | inactive | inactive |
| CC[C@H](NC(=O)c1cc(F)ccc1NS(=O)(=O)c1cccc2cccnc12)c1ccccc1 | inactive | inactive |
| NCC(=O)CCC(=O)O | inactive | inactive |
| Cc1ncc(CSSCc2cnc(C)c(O)c2CO)c(CO)c1O | inactive | inactive |
| CC(N=C(NC#N)Nc1ccncc1)C(C)(C)C (stereo not given) | inactive | inactive |
| Nc1c(CC(=O)O)cccc1C(=O)c1ccc(Br)cc1 | inactive | inactive |
